Laboratory results taken from PubChem BioAssay (EPA / NIEHS).
Calls of active or inactive are those of the source. How the source made its calls: active means hit-call score of the fitted dose curve at least 0.9, where 1 is the maximum; inactive means score below 0.9.

read-out: Glutamate-cysteine ligase catalytic (GCLC), GCLC (gene 2729); experiment: LTEA_HepaRG_GCLC: Life Technologies and Expression Analysis (LTEA) Assay for Glutamate-cysteine ligase catalytic (GCLC) using HepaRG (AID 2283498); settings: mRNA level, 48 h; actives raise or lower the signal
Method: LTEA_HepaRG is a cell based, multiplexed-readout assay that uses HepaRG, a human liver cell line, with measurements taken at 48 hours after chemical dosing on a 96-well plate.LTEA_HepaRG_GCLC is one of 102 assay component(s) measured in the LTEA HepaRG cell culture assay. It is a marker of Oxidative Stress.Data from the assay component LTEA_HepaRG_GCLC was analyzed into 1 endpoint. This assay endpoint, LTEA_HepaRG_GCLC, was analyzed with bidirectional fitting relative to DMSO as the negative control and baseline of activity. Using a type of inducible reporter, measures of mRNA induction for gain or loss-of-signal activity can be used to understand regulation of transcription factor activity. To generalize the intended target to other relatable targets, this assay endpoint is annotated to the ligase intended target family, where the subfamily is C-N ligase.
A total of 1060 chemcials from the ToxCast library were tested in eight-point concentration-response experiments. Cell culture and cytotoxicity assays were conducted at Thermo Fisher Scientific's Custom Services facility (Madison, WI). A single lot of human HepaRG cells (Thermo Fisher Scientific, Frederick, MD) was used for the cell culture experiments. 96-well format collagen type I coated plates of human HepaRG cells were prepared using established methods. Briefly, cryopreserved HepaRG cells were thawed, plated at a density of approximately 100,000 cells/well in HepaRG Thaw, Plate, and General Purpose media (HPRG770, Thermo Fisher Scientific), and incubated for 48 hours. 0.5% DMSO was selected as vehicle control to balance the requisite need of DMSO in HepaRG cultures to maintain differentiation (for example, baseline metabolism, proportions of hepatocytes vs. cholangiocytes), while enabling further hepatic receptor pathway activation (for example, PXR and CAR) in response to chemical exposure. 48 hours after plating, the culture medium was replaced with HepaRG Serum-Free Incudtion Media. Cells were exposed to each test chemical in duplicate and maintained in CO2 incubators for another 48 hours. Chemical plates were thawed to room temperature and 200x concentrations of treatment groups were prepared. 8-point conentration-reponse curves were made with the highest exposure at 100 uM, followed by half-log dilutions, all in 0.5% DMSO. Each test plate contained variouse controls, induction positive controls (1mM phenobarbital), cytotoxicity positive controls ([…] aflatoxin B1), vehicle controls (0.5% DMSO), and total lysis controls (0.5% DMSO). Cell morphology images were taken using an Essen IncuCyte FLR automated microscope, with six 96-well plates imaged in about 24 minutes. Images were captured and exported and JPEG files. Spent culture media was transfered to black-well plates for the LDH assay, and remaining media was sorted at -80 C for later use. Cells were treated with RLT buffer and frozen until shipped for gene expression analysis. Total RNA was isolated from the cell suspension in 75 uL of Buffer RLT (Qiagen, Germantown, MD 20874) by Quintiles/Expression Analysis (Durham, NC) using a custom isolation procedure. Total RNA from each plate well was transferred to a preamplification plate. Fluidigm's 96.96 Dynamic ArrayTM (Fluidigm, Amsterdam, the Netherlands) technology was used for gene expression analyses by quantitative reverse transcription polymerase chain reaction (qRT-PCR, performed by Quintiles/Expression Analysis, Durham, NC)89. Standard TaqManTM Assays (Applied Biosystems/ThermoFisher Scientific, Foster City, CA) were used to assess the expression of 93 genes selected based on their selectivity and sensitivity to important hepatic receptors known to be modulated by environmental chemicals; importance in human hepatocyte functionality; and hepatotoxicity. […]

| SMILES | outcome | AC50 |
| --- | --- | --- |
| COCCOCCOCCOC | inactive | – |
| CCOCCO | inactive | – |
| CCNc1ccccc1 | inactive | – |
| COC(=O)c1ccccc1O | inactive | – |
| CC(C)CCCCCCOC(=O)c1ccc(C(=O)OCCCCCCC(C)C)c(C(=O)OCCCCCCC(C)C)c1 | inactive | – |
| O=P(OC(CCl)CCl)(OC(CCl)CCl)OC(CCl)CCl | – | 89.5 µM (active) |
| C1N2CN3CN1CN(C2)C3 | inactive | – |
| CCc1cc(SCc2sc(-c3ccc(C(F)(F)F)cc3)nc2CN2CCN(c3ccc(OC)cc3)CC2)ccc1OCC(=O)O | – | 94.1 µM (active) |
| Cn1c(=O)c2c(ncn2C)n(C)c1=O | inactive | – |
| CC(C)=CCC/C(C)=C\CO | inactive | – |
| Fc1ccccc1[C@@H](F)COC1CCC(Nc2ncnc3[nH]ncc23)CC1 (stereo not given in full) | – | 50 µM (active) |
| CCOC(=O)CC(CC(=O)OCC)(OC(C)=O)C(=O)OCC | inactive | – |
| Nc1cccc(N)c1 | inactive | – |
| CCCCCCCCCCCCc1ccccc1 | inactive | – |
| C1=CCCC=CCCC=CCC1 | inactive | – |
| Nc1nc2ncc(CNc3ccc(C(=O)N[C@@H](CCC(=O)O)C(=O)O)cc3)nc2c(=O)[nH]1 | inactive | – |
| CC[C@H](C)C(=O)O[C@H]1C[C@@H](C)C=C2C=C[C@H](C)[C@H](CC[C@@H]3C[C@@H](O)CC(=O)O3)[C@H]21 | inactive | – |
| O=C(NS(=O)(=O)/C=C/c1ccccc1)c1ccc(F)cc1Cl | inactive | – |
| CCOC(=O)COc1ccc2c(c1)CC(NCC(O)c1cccc(Cl)c1)CC2 (stereo not given) | inactive | – |
| O=C1CCC(N2C(=O)c3ccccc3C2=O)C(=O)N1 (stereo not given) | inactive | – |

| SMILES | outcome | AC50 |
| --- | --- | --- |
| Oc1ccc2c(c1)-c1ccccc1C2 | inactive | – |
| CCCCC(CC)COC(=O)CCCCCCCCC(=O)OCC(CC)CCCC (stereo not given) | inactive | – |
| O=C(O)c1cccc(N(Cc2cccnc2)c2ccc(OC(F)F)c(OC(F)F)c2)c1 | inactive | – |
| Cn1c(=O)cc(Oc2ccc(F)cc2F)c2cnc(NCC(C)(C)O)nc21 | inactive | – |
| COC(=O)CC(=O)OC | inactive | – |
| COc1cccc(-c2ccc(/C=C\CN3CCCCCC3)cc2Cl)c1 | inactive | – |
| CC(C)=CCCC(C)=CC=O | inactive | – |
| Cc1ccc(N)cc1O | inactive | – |
| CCCCC(CC)COC(=O)c1ccc(C(=O)OCC(CC)CCCC)cc1 (stereo not given) | inactive | – |
| O=C1OC(=O)C2C3C=CC(C3)C12 (stereo not given) | inactive | – |
| O=c1n(CC2CO2)c(=O)n(CC2CO2)c(=O)n1CC1CO1 (stereo not given) | inactive | – |
| Cc1ccc(O)cc1 | inactive | – |
| O=C(CCCCCCCCc1cccnc1)N1CCC(C=C(c2ccccc2)c2ccccc2)CC1 | – | 12.5 µM (active) |
| CC[C@H]1OC(=O)[C@H](C)[C@@H](O[C@H]2C[C@@](C)(OC)[C@@H](O)[C@H](C)O2)[C@H](C)[C@@H](O[C@@H]2O[C@H](C)C[C@H](N(C)C)[C@H]2O)[C@](C)(O)C[C@@H](C)C(=O)[C@H](C)[C@@H](O)[C@]1(C)O | inactive | – |
| Clc1nc(Cl)c(Cl)c(Cl)c1Cl | inactive | – |
| CCCN(C1CCN(C(=O)C2CCNCC2)CC1)[C@@H]1CCc2ccc(OC)cc2C1 | – | 50 µM (active) |
| CCOc1cccc(-n2cc(C(=O)N3CCN(c4cc(C(=O)O)c5ccccc5c4)CC3)nc2-c2ccc(C)cc2)c1 | – | 79.2 µM (active) |
| CC(=O)c1ccc2c(c1)[C@H](NC(=O)c1ccc(F)cc1)[C@@H](O)C(C)(C)O2 | inactive | – |
| CCn1nc(Cc2ccccc2)cc1C1CCN(C[C@H]2C[C@H](N(C)[C@@H](C(=O)O)C(C)C)C[C@@H]2c2cccc(F)c2)CC1 | inactive | – |
| CCC(C)(C)C(=O)O[C@H]1C[C@@H](C)C=C2C=C[C@H](C)[C@H](CC[C@@H]3C[C@@H](O)CC(=O)O3)[C@H]21 | inactive | – |
